Only some compounds are listed: those with a hit (about 2.8% of all), similar ones and a draw of the others.
NR1D1 modulator – Rev-erb alpha (human) modulation. activity, % at 10 µM. AID 1259318. 0.79% of 370,000 active. Rev-erbα–FITC-DNA binding, fluorescence polarization, 90 min;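 active = activity above about 14%, limit read from the data; passing the limit was not always enough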
PP1 counter – blocks human PP1-alpha phosphatase, a PP5 counter-screen | P62136 | purified PP1alpha, OMFP fluorescence | inhibition, % at 6.7 µM | 0.9% of 320,000 active | AID 2235;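 active = inhibition above the mean inhibition of all tested compounds plus 3 SD, computed separately for each screening campaign, cut at about 15% in these data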
KLK7 zymogen act – proKLK7 (human) activation, primary screen. purified proKLK7, EDANS-DABCYL substrate fluorescence; 100% is mature enzyme control, 0% vehicle. 0.9% of 370,000 active. P49862. activation, % at 7 µM;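 active = activation above the mean of all tested compounds plus 3 SD, computed per campaign excluding outliers beyond control limits, cut at about 13% in these data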
PG9 Ab binder – PG9 antibody binding by small molecule; TR-FRET gp120-PG9 antibody binding; inhibition, % at 6.7 µM; 0.43% of 360,000 active; AID 624416; in the data active = inhibition above about 8.5%
JMJD2C inh – human JMJD2C demethylase inhibition. 0.069% of 330,000 active. inhibition, % at 2.35 µM. Q9H3R0. AID 2099. GST-JMJD2C(1-420) H3K9me3 demethylation, DELFIA europium;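 active = more than half of a compound's replicate wells show inhibition beyond 50%, single wells judged on their own value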;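 also: signal counts dimethyl H3K9 product captured on neutravidin plate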
Target sequence (Q9H3R0 1-420 limits assumed): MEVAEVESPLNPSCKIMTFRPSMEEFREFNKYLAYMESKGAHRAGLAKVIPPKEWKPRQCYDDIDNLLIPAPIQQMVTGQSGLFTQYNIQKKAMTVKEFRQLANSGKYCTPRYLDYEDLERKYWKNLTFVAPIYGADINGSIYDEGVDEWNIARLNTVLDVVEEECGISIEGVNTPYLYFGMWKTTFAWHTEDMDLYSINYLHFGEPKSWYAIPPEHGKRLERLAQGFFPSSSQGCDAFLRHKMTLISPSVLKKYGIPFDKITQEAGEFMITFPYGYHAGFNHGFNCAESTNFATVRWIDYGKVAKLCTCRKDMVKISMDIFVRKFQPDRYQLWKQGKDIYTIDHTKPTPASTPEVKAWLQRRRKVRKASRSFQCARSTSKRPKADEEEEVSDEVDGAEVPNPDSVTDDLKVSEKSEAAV
PP5 primary – blocks human protein phosphatase 5 activity. P53041. purified PP5c, OMFP substrate fluorescence. inhibition, % at 6.7 µM. 0.18% of 320,000 active. AID 1987;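 active = inhibition above the campaign's mean inhibition across all tested compounds plus 3 SD, cut at about 9.5% in these data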
Rev-erbA confirm – Rev-erb alpha (human) modulation, hit confirmation. shares compounds with NR1D1 modulator. 61% of 3,000 active. AID 1259319. activation, % at 25 µM. Rev-erb alpha FITC-DNA binding, fluorescence polarization, 90 min;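 active = activation at or above a set limit, or at least 3 SD above the negative control mean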
RORg counter – affects RORgamma DNA binding in a Rev-erb alpha counter-screen; shares compounds with NR1D1 modulator; IC50, µM; 8% of 910 active; purified RORgamma protein-FITC-DNA binding, fluorescence polarization; AID 1259320;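 active = Compounds whose fitted half-maximal concentration for disrupting protein-DNA binding is below 10 micromolar; the record names Rev-erb in its text, so the target is in doubt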
Hits are given with their value; - = inactive; . = no result given; ! = not active in a repeat.

SMILES	NR1D1 modulator	PP1 counter	KLK7 zymogen act	PG9 Ab binder	JMJD2C inh	PP5 primary	Rev-erbA confirm	others
COC(=O)c1ccc(-c2sc3nc(N4CCOCC4)c4c(c3c2N)CCCC4)o1	-	-	-	-	-	-	.
CCOC(=O)c1nn(-c2ccc(F)cc2)c(=O)cc1OCC(=O)Nc1cccc(C)c1	101	-	-	11	-	-	93	RORg counter=-
CNc1c2cccc(C)c2nc2c(C(=O)NCCN(C)C)cccc12	15	.	-	-	.	.	-
O=C1c2ccccc2C(c2nnnn2Cc2ccccc2)N1CCc1c[nH]c2ccccc12 (centres undefined)	19.9	.	-	-	.	.	-
O=C(Nc1ccc(F)cc1)c1oc2ccccc2c1NC(=O)C1CCCC1	25.7	-	.	.	-	-	-
Cc1nnc(SCC(=O)Nc2ncc(Cl)cc2Cl)n1Cc1ccccc1	-	-	-	-	-	-	.
COc1cccc2c1C(=O)c1c(O)c3c(c(O)c1C2=O)C[C@@](O)(C(C)=O)C[C@@H]3O[C@H]1C[C@H](N)[C@H](O)[C@H](C)O1	28!	.	-	-	.	.	-
COCC(=O)N(C)[C@H]1C[C@H]2c3[nH]c4cccc(-c5cccc(F)c5)c4c3CCN2C(=O)[C@H]1[C@H](C)O	-	.	-	.	.	.	.
COC(=O)[C@]12C[C@H](CC(=O)NCc3cccc(C(F)(F)F)c3)C(=O)N(CCc3ccc(OC)c(OC)c3)C1=C[C@H](COCc1ccccc1)O[C@@H]2C	-	.	-	.	.	.	.
COC(=O)[C@]12C[C@H](CC(=O)NCc3cccc4ccccc34)C(=O)N(Cc3ccc4c(c3)OCO4)C1=C[C@H](C(C)C)O[C@@H]2C1CC1	-	.	-	.	.	.	.
CCS(=O)(=O)c1ccc(N=Nc2ccc(O)c3ncccc23)c(OC)c1	-	.	-	-	-	.	.
Cc1ccc2[nH]c(=O)c(CN(C(=O)c3cccs3)c3ccccc3)cc2c1	51.6	-	-	-	-	-	95.5	RORg counter=-
CCOC(=O)/C(C#N)=C\C=C1C=CN(C)C=C1	30.9	-	-	-	-	-	28.3
CCOC(=O)C1=CCN(S(=O)(=O)c2cccc(Cl)c2)C1c1cccc(C)c1 (centres undefined)	17.8	.	-	-	.	.	-
Cc1cc2c(s1)c1cnn(Cc3c(Cl)ccc(C)c3F)c(=O)c1n2C	233.3	.	.	.	.	.	81.2	RORg counter=-
COc1ccc(NC(=O)CSc2nnc(-c3cccs3)n2N)c(OC)c1	13	-	-	-	-	-	-
CN(C)c1cccc(-c2ccnc(N3CCC(C(N)=O)CC3)n2)c1	-	.	.	.	.	.	.
Cc1nnc(NC(=O)c2oc3c(ccc4ccccc43)c2C)s1	38.7	-	-	-	-	-	28.5
COC(=O)[C@]12C[C@H](CC(=O)NCc3ccc(C)o3)C(=O)N(Cc3cccc4ccccc34)C1=C[C@H](COCc1ccccc1)O[C@@H]2C	-	.	-	.	.	.	.
COc1cccc(COC(=O)c2cc(S(=O)(=O)N3CCCCC3)ccc2N2CCOCC2)c1OC	20	-	-	-	-	-	-
COC(=O)C1=C(C)N(Cc2ccccc2C(F)(F)F)C(=NCc2ccc(OC)cc2)NC1c1ccc(C(F)(F)F)cc1 (centres undefined)	-	.	-	-	.	.	.
COc1ccc(C(C)=O)cc1CSc1nc2ccccc2c(=O)n1-c1ccccc1C	-	-	-	-	-	-	.
CCc1ccc(Nc2n[n+](-c3ccccc3)c(-c3ccc(OCc4ccccc4)cc3)s2)cc1	16.3	-	-	-	-	-	-
COC(=O)c1cn(-c2ccc(-c3noc4c3C(=O)N(CC(=O)N3CCOCC3)CC4)cc2)nn1	-	.	-	.	.	.	.
CN1C(=O)c2cc(NS(=O)(=O)c3ccc(F)cc3)ccc2OC[C@H]2O[C@@H](CC(=O)NCC(F)(F)F)CC[C@@H]21	130.4	.	-	.	.	.	79.5	RORg counter=7.22
CCCn1c(=O)[nH]c(=O)c2c(C(=O)OCC)cc(-c3cccs3)nc21	29.5	-	-	-	-	-	26.7
Cc1onc(-c2ccc(Cl)cc2)c1-c1ccn(S(=O)(=O)c2cccc(Cl)c2)n1	-	.	-	.	.	.	.
NCCC(=O)Nc1ccc(Cl)cc1C(=O)c1ccc[nH]1	-	.	.	.	.	.	.
C[C@H](CO)N1C[C@H](C)[C@@H](CN(C)C(=O)Nc2cccc(F)c2)OCc2cn(nn2)CCCC1=O	-	.	-	-	.	.	.
CC1CC1C(=O)Nc1nc(-c2cccs2)c(-c2cccs2)s1 (centres undefined)	53.4	-	-	-	-	-	74.8	RORg counter=-

Bioassay records: PubChem BioAssay, several laboratories
